Consider five sequences from paper PMC8384837, “Expanding the binding specificity for RNA recognition by a PUF domain”.

Chain of PUM1 PUF domain R1-YMR (Q14671 828-1176 S863Y/R864M/Q867R): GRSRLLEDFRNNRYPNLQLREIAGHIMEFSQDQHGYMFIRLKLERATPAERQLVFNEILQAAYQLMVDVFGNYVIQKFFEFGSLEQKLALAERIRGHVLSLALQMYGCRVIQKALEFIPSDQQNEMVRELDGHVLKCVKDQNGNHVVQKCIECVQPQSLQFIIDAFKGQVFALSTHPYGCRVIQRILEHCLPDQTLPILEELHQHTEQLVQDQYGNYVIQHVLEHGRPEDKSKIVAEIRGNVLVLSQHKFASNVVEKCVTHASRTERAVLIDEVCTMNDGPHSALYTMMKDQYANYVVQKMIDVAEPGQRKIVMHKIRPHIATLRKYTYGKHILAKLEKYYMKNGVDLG
Chain of PUM1 PUF domain R4-PFV (Q14671 828-1176 N971P/H972F/Q975V): as the sequence (Q14671 828-1176 S863Y/R864M/Q867R) above, with Y36S, M37R, R40Q, N144P, H145F, Q148V counted along it

The target in the first test is PUM1 PUF domain R4-PFV (Homo sapiens, UniProt Q14671 828-1176, N971P;H972F;Q975V). The experiment in a line: yeast three-hybrid, YBZ-1, SC-Leu-His + 0.5 mM 3-AT, 4 days. The following applies: tags: N-Gal4 AD-HA kept; label: inside an RPR1-promoter hybrid RNA with tandem MS2 sites; ssRNA. The essentials:
(§1)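 Each repeat of the Pumilio-1 PUF domain was randomized at its three base-contacting residues, and these libraries were co-expressed from a centromeric plasmid with matching RNA elements in strain YBZ-1. After four days on SC-Leu (input) or SC-Leu-His + 0.5 mM 3-AT (selection), the repeat regions were PCR-amplified and Illumina-sequenced. The interaction score compares variant frequency between input and selection as a log change, computed in log2 with a pseudocount of 1 for absent variants.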
Regarding “GGCUAGAACUAGUGGAUCCCCCGGCGCCCGGCGGCUCGAGCCCGGGUAAGUGUAAAUAGUCUGCAUGCCGCCGGGCGCCAUGCCUGCAGGUCGACUCUAGAAAACAUG”, the binding signal was 6.08 log2 enrichment (interaction score). Same read-out and setting: next, “GGCUAGAACUAGUGGAUCCCCCGGCGCCCGGCGGCUCGAGCCCGGGUAAGUGUACAUAGUCUGCAUGCCGCCGGGCGCCAUGCCUGCAGGUCGACUCUAGAAAACAUG”: 5.7 log2 enrichment (interaction score); “GGCUAGAACUAGUGGAUCCCCCGGCGCCCGGCGGCUCGAGCCCGGGUAAGUGUAUAUAGUCUGCAUGCCGCCGGGCGCCAUGCCUGCAGGUCGACUCUAGAAAACAUG”: 6.87 log2 enrichment (interaction score).

The next test concerns the target PUM1 PUF domain R1-YMR (Homo sapiens, UniProt Q14671 828-1176, S863Y;R864M;Q867R). The description is as above. The following applies: tags: N-Gal4 AD-HA kept; label: inside an RPR1-promoter hybrid RNA with tandem MS2 sites; ssRNA. The essentials: as §1
Regarding “GGCUAGAACUAGUGGAUCCCCCGGCGCCCGGCGGCUCGAGCCCGGGUAAGUGUAAAUUGUCUGCAUGCCGCCGGGCGCCAUGCCUGCAGGUCGACUCUAGAAAACAUG”, the binding signal was 4.12 log2 enrichment (interaction score). The same measure, in the same setting: next, “GGCUAGAACUAGUGGAUCCCCCGGCGCCCGGCGGCUCGAGCCCGGGUAAGUGUAAAUAGUCUGCAUGCCGCCGGGCGCCAUGCCUGCAGGUCGACUCUAGAAAACAUG”: 2.85 log2 enrichment (interaction score); “GGCUAGAACUAGUGGAUCCCCCGGCGCCCGGCGGCUCGAGCCCGGGUAAGUGUAAAUCGUCUGCAUGCCGCCGGGCGCCAUGCCUGCAGGUCGACUCUAGAAAACAUG”: 6.92 log2 enrichment (interaction score).
